According to PubChem BioAssay AID624255 (Broad Institute, 2012):
Hit rate of the full screen: of about 77,000 compounds, about 4,600 (6%) were called active. Roughly 1% stayed inconclusive and do not appear here. This is one part of a sample in which actives are shown more often than they occur. Values without a mark were called inactive.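 How the source made its calls: active means mean inhibition above about 93%, with at least 55% of replicates each passing it (limit read from the data, passing the limit was not always enough); inconclusive means only one of those two conditions holds; inactive means neither condition holds.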

Assay: T. cruzi intracellular proliferation inhibitors, primary screen, cell-based, beta-gal Tulahuen parasites, NIH3T3 host, luminescence (AID 624255)
Conditions: T. cruzi beta-gal in NIH3T3, GalScreen luminescence, 90 h; at 8.34 µM; hits give high values

Question: For Cc1ccc(S(=O)(=O)Nc2ccc3c(c2)C(=O)N([C@H](C)CO)C[C@@H](C)[C@H](CN(C)Cc2ccccc2)OCCCC[C@H](C)O3)cc1, which inhibition is on record?
Answer: Its inhibition is 85.7%.

Question: With C[C@H](O)C#Cc1ccc2c(c1)O[C@@H](CN(C)C(=O)C1CC1)[C@H](C)CN([C@H](C)CO)S2(=O)=O as the compound, how does the inhibition read?
Answer: The inhibition was -20.8%.

Question: For COc1ccc(NC(=O)Nc2ccc3c(c2)C(=O)N([C@H](C)CO)C[C@H](C)[C@H](CN(C)S(=O)(=O)c2ccc(Cl)cc2)OCCCC[C@H](C)O3)cc1, which inhibition is on record?
Answer: Its inhibition is 115% (active).

Question: Which inhibition does the source give for COc1cccc(S(=O)(=O)Nc2ccc3c(c2)[C@@H]2C[C@@H](CC(=O)NCc4ccc(Cl)cc4)O[C@H](CO)[C@@H]2O3)c1 here?
Answer: The inhibition was 32.2%.

Question: With COCC(=O)N(C)C[C@H]1Oc2cc(C#CC3CCCC3)ccc2S(=O)(=O)N([C@H](C)CO)C[C@@H]1C as the compound, how does the inhibition read?
Answer: Its inhibition is 22.9%.

Question: Which inhibition does the source give for C[C@@H]1CN([C@H](C)CO)C(=O)c2cc(NS(=O)(=O)c3cccs3)ccc2O[C@@H](C)CCCCO[C@@H]1CN(C)S(=O)(=O)c1cccs1 here?
Answer: Its inhibition is -40.5%.

Question: Which inhibition does the source give for CN1CCN(C(=O)C[C@@H]2C[C@@H]3c4cc(NC(=O)c5ccc6c(c5)OCO6)ccc4O[C@@H]3[C@H](CO)O2)CC1 here?
Answer: Its inhibition is 8.43%.

Question: For C[C@@H]1CN([C@@H](C)CO)C(=O)c2cc(NC(=O)C3CCCCC3)ccc2O[C@@H](C)CCCCO[C@@H]1CN(C)Cc1ccc(C(=O)O)cc1, which inhibition is on record?
Answer: The inhibition was 15.2%.

Question: Which inhibition does the source give for C/C=C/c1ccc([C@H]2[C@@H](C#N)N(C(=O)CN3CCOCC3)[C@@H]2CO)cc1 here?
Answer: Its inhibition is 80.8%.

Question: Which inhibition does the source give for C[C@@H]1CN([C@H](C)CO)C(=O)c2cc(C#CCN(C)C)cnc2O[C@H]1CN(C)C(=O)NC1CCCC1 here?
Answer: Its inhibition is -10.7%.

Question: With OC[C@@H]1Nc2ccc(-c3cccc(F)c3)cc2[C@H]2[C@@H]1CCN2Cc1ccncc1 as the compound, how does the inhibition read?
Answer: The inhibition was 115% (active).

Question: For C[C@H](O)C#Cc1ccc2c(c1)O[C@@H](CN(C)CC1CCCC1)[C@H](C)CN([C@@H](C)CO)S2(=O)=O, which inhibition is on record?
Answer: The inhibition was 13.4%.

Question: For C[C@@H]1CN([C@@H](C)CO)C(=O)c2cc(NC(=O)C3CCCCC3)ccc2O[C@@H](C)CCCCO[C@H]1CN(C)Cc1ccncc1, which inhibition is on record?
Answer: Its inhibition is 106% (active).

Question: Which inhibition does the source give for CCN1[C@@H]2Cn3c(ccc(-c4cccnc4)c3=O)[C@H]1[C@@H](C(=O)NC1CCCCC1)[C@@H]2CO here?
Answer: Its inhibition is -16.4%.

Question: Which inhibition does the source give for CCCNC(=O)[C@@H]1[C@@H](CO)[C@@H]2Cn3c(cccc3=O)[C@H]1N2C(=O)C1CC1 here?
Answer: The inhibition was 38.4%.

Question: Which inhibition does the source give for Cc1noc(C)c1S(=O)(=O)Nc1ccc2c(c1)C(=O)N([C@@H](C)CO)C[C@@H](C)[C@H](CN(C)C(=O)Nc1cccc3ccccc13)OCCCC[C@H](C)O2 here?
Answer: Its inhibition is 72.3%.

Question: With O=C(CCN1CCCCC1)NCC[C@H]1CC[C@@H](NC(=O)C2CCOCC2)[C@H](CO)O1 as the compound, how does the inhibition read?
Answer: The inhibition was 26.2%.

Question: With O=C(CC1CC1)N1[C@@H]2CN(S(=O)(=O)c3ccc(F)cc3)c3ccccc3[C@@H]2[C@@H]1CO as the compound, how does the inhibition read?
Answer: The inhibition was 19.2%.

Question: With COc1ccc(CN(C)C[C@@H]2OCCCC[C@@H](C)Oc3ccc(NC(=O)Nc4ccc(OC)cc4)cc3C(=O)N([C@@H](C)CO)C[C@@H]2C)cc1 as the compound, how does the inhibition read?
Answer: Its inhibition is 24.8%.

Question: Which inhibition does the source give for O=C(C1CCC1)N1CCCCN2[C@H](CO)[C@H](c3ccc(-c4cccc(F)c4)cc3)[C@@H]2C1 here?
Answer: The inhibition was 99.7% (active).

Question: Which inhibition does the source give for CCCNC(=O)Nc1ccc2c(c1)C(=O)N(C)[C@H]1CC[C@H](CC(=O)NC3CCC3)O[C@H]1CO2 here?
Answer: The inhibition was 57.7%.

Question: With CCNC(=O)C[C@@H]1CC[C@@H]2[C@@H](COc3ccc(NC(=O)Nc4ccccc4F)cc3C(=O)N2C)O1 as the compound, how does the inhibition read?
Answer: The inhibition was 19.6%.

Question: Which inhibition does the source give for C[C@H](O)C#Cc1ccc([C@@H]2[C@@H](CO)N3CCCCN(C(=O)c4ccncc4)C[C@@H]23)cc1 here?
Answer: The inhibition was 15.2%.

Question: With COc1cccc(C(=O)Nc2ccc3c(c2)C(=O)N(C)C[C@@H](OC)[C@@H](C)CN(C)[C@@H](C)CO3)c1 as the compound, how does the inhibition read?
Answer: Its inhibition is -27.6%.

Question: Which inhibition does the source give for O=C(Nc1ccccc1F)N1C[C@@H]2[C@H](c3ccccc31)[C@@H](CO)N2C(=O)Nc1ccccc1 here?
Answer: The inhibition was 8.53%.

Question: Which inhibition does the source give for Cc1ccc(S(=O)(=O)Nc2ccc3c(c2)C(=O)N([C@H](C)CO)C[C@@H](C)[C@H](CN(C)S(=O)(=O)c2ccc(C)cc2)OCCCC[C@@H](C)O3)cc1 here?
Answer: The inhibition was 89.1%.

Question: For O=C(C[C@H]1CC[C@@H](NC(=O)c2ccncc2)[C@@H](CO)O1)Nc1ccccc1, which inhibition is on record?
Answer: The inhibition was 19.5%.

Question: For COc1ccc(S(=O)(=O)N(C)C[C@H]2OCCCC[C@H](C)Oc3ccc(NS(=O)(=O)c4c(C)noc4C)cc3C(=O)N([C@@H](C)CO)C[C@@H]2C)cc1, which inhibition is on record?
Answer: The inhibition was 23.4%.

Question: Which inhibition does the source give for COc1ccc(CN(C)C[C@H]2OCCCC[C@H](C)Oc3ccc(NC(=O)Nc4ccc5c(c4)OCO5)cc3C(=O)N([C@H](C)CO)C[C@@H]2C)cc1 here?
Answer: Its inhibition is 98.7% (active).

Question: For CC(C)NC(=O)Nc1ccc2c(c1)C(=O)N([C@@H](C)CO)C[C@H](C)[C@H](CN(C)C(=O)Nc1ccc(F)cc1)OCCCC[C@@H](C)O2, which inhibition is on record?
Answer: Its inhibition is 10.6%.

Question: Which inhibition does the source give for CCS(=O)(=O)Nc1ccc2c(c1)C(=O)N(C)C[C@@H](OC)[C@@H](C)CN(C(=O)COC)[C@H](C)CO2 here?
Answer: Its inhibition is -5.98%.

Question: With C/C=C/c1ccc2c(c1)O[C@H](CN(C)Cc1ccccc1)[C@H](C)CN([C@@H](C)CO)S2(=O)=O as the compound, how does the inhibition read?
Answer: Its inhibition is 62.6%.

Question: Which inhibition does the source give for C[C@H]1CN([C@@H](C)CO)C(=O)c2ccccc2-c2ccccc2CO[C@@H]1CN(C)S(=O)(=O)c1ccc(C(F)(F)F)cc1 here?
Answer: Its inhibition is 105% (active).

Question: With C[C@H](CO)N1C[C@H](C)[C@H](CN(C)Cc2ccccc2)OCCCC[C@H](C)Oc2ccc(NC(=O)c3ccccc3)cc2C1=O as the compound, how does the inhibition read?
Answer: The inhibition was 71.5%.

Question: With COc1ccccc1-c1ccc([C@@H]2[C@@H](CO)N3CCCCN(C(=O)c4ccncc4)C[C@@H]23)cc1 as the compound, how does the inhibition read?
Answer: Its inhibition is 52.8%.

Question: For OC[C@H]1[C@@H](c2ccc(C#CC3(O)CCCC3)cc2)[C@H]2CN(Cc3cncnc3)CCCCN21, which inhibition is on record?
Answer: Its inhibition is 60.8%.

Question: With C/C=C/c1ccc([C@H]2[C@@H](CO)N(C(C)=O)[C@H]2CNC(=O)c2ccncc2)cc1 as the compound, how does the inhibition read?
Answer: Its inhibition is 72.7%.

Question: With O=C([C@@H]1[C@@H](CO)[C@@H]2Cn3c(ccc(-c4ccccc4F)c3=O)[C@H]1N2C(=O)C1CCC1)N1CCCCC1 as the compound, how does the inhibition read?
Answer: The inhibition was -49%.

Question: For COc1ccc(S(=O)(=O)Nc2ccc3c(c2)C(=O)N([C@@H](C)CO)C[C@H](C)[C@H](CN(C)S(=O)(=O)c2ccc(F)cc2)OCCCC[C@@H](C)O3)cc1, which inhibition is on record?
Answer: Its inhibition is 94.5%.
